# p53ts 39C tox – p53ts cell cytotoxicity, nonpermissive temperature; H1299-p53A138V viability at 39C, ATP luminescence, 24 h; Potency, µM (highest dose often 46.1 µM), for inactives: at the top dose activity change, negative = cell killing, actives largely listed as cytotoxic; 130,000 tested, 1.5% active; note: % is set by controls: 0 for no effect and ±100 for the full control effect; nearly all actives have a fitted effect of over 55% in size
# Imprint erasure – induces erasure of genomic imprints in mouse ES cells; mouse ES Peg3-LacZ reporter, beta-gal luminescence, 40 h; Potency, µM (top dose mostly 60.7 µM), for inactives: at the top dose activity change, positive = activation, usual class: activators; 110,000 tested, 0.02% active
#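 Imprint erasure is scored as LacZ activity from the silenced maternal Peg3 allele in feeder-free female ES cells cultured 40 h with LIF. Luminescence is normalized to in-plate negative controls and fitted to the Hill equation.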
# p53ts 32C tox – p53ts cell cytotoxicity, permissive temperature. H1299-p53A138V at 32C, ATP luminescence viability, 24 h. Potency, µM (highest dose often 46.1 µM), for the others: at the top dose activity change, negative = cytotoxicity, usual class: cytotoxic. 130,000 tested, 0.93% active;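 note: 0% = DMSO and -100% = full killing by reference compound; nearly all actives have a fitted effect of over 55% in size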
#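 Cells: H1299 p53ts (A138V), 600/well, pre-incubated 16–30 h at 37C. Cpd up to 46 uM, 24 h, 32C. Readout: ATPlite luminescence, 20 min RT. Normalization: DMSO vs tamoxifen 100 uM. AC50 by Hill equation.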
# IkB signaling – inhibitors of IkB signaling in ABC-DLBCL cells. ABC-DLBCL IkBa-CBG/CBR dual luciferase ratio, 4 h; response scale: scaled: untreated 0%, proteasome inhibitor 100%. Potency, µM (highest dose often 57.1 µM), without a hit: at the top dose IkBa stabilization activation. 110,000 tested, 0.04% active; active = well fitted curve in the direction sought with a large enough effect in the signal ratio, not every such curve was filed as active; inconclusive = small, poorly fitted or top-dose-only effect, or a change in a side signal; the % refers to the signal ratio;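 note: the direction sought is a rising ratio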
#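 Curves were fitted separately to fusion (green), unfused (red) and ratio luminescence, then classed by r2, magnitude and activity. Cells: OCI-Ly3, 4 h compound plus doxycycline at 37C; 10 uM MG-132 defined full response.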
# CRE-bla Fsk – modulators of forskolin-stimulated CRE signaling in CHO cells | CHO CRE-bla reporter (cAMP response element driving beta-lactamase), forskolin EC10, beta-lactamase ratio | Potency, µM (series often up to 38.2 µM), inactives show top-dose activity change, negative = inhibition, most hits filed as activators | 71,000 tested, 2.5% active | AID 662; active = well fitted activation curve with a large enough effect in the signal ratio, with a control signal flat, not every such curve was filed as active; inconclusive = small, poorly fitted or top-dose-only effect, or effect the other way, or a change in a side signal; the % refers to the signal ratio; note: % of control where 0% means no effect
#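 CRE-bla CHO cells stimulated with EC10 NKH 477 (water-soluble forskolin) and compound titrations, 3 h at 37C; beta-lactamase read with CCF4 after 2 h at room temperature. Activity from 460/530 nm emission ratio, AC50 values for positive or negative modulation.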
# An asterisk follows results filed as active; ? = inconclusive; · = no result given; [ ] = another dose, or the depositor's remark. Most compounds without a hit are left out; they make up all but 3% or so of the library. Unless noted, calls come from the whole dose curve; as a rule, active = well fitted curve in the direction sought with a large enough effect; inconclusive = small, poorly fitted or top-dose-only effect, or another doubt; inactive = no such curve, though single readings can be large; an effect the other way counts as inactive or inconclusive. Potency is the fitted concentration of half-maximal effect.
SMILES,p53ts 39C tox,Imprint erasure,p53ts 32C tox,IkB signaling,CRE-bla Fsk
CCN(CCCNC(=O)CSc1cc(=O)n(C)c2cc(Cl)ccc12)c1ccccc1,3%,7%[10.9 µM],-5%,-3%,·
Cc1ccc(NC(=O)/C=C/c2ccc(C)o2)c(C)c1,-12%,-10%[10.9 µM],-8%,5%,·
O=C(O)[C@@H]1[C@@H](C(=O)O)[C@@]23CCCC2=C2CC[C@@]3(C(=O)O)[C@@]3(C(=O)O)C[C@@]213,·,-8%[10.9 µM],·,·,·
Cc1c(C(=O)NCc2ccccn2)sc2nc(-c3ccc(F)cc3)cn12,-1%,-14%,-3%,0%,?
COc1ccc(F)cc1S(=O)(=O)Nc1cccc(-c2ccc(N3CCC(C)CC3)nn2)c1,7.9µM*,-8%[10.9 µM],?,11%,·
COc1cc2c(cc1OC)CN(C(=O)CC1CC3CCC1C3)CC2 (centres undefined),13µM*,-66%,10µM*,?,?
COCCn1c(SCc2csc(-c3ccccc3)n2)nc2ccccc21,-17%,2%,-9%,?,2.5µM*
COCCNc1ncnc2ccc(-c3ccccc3OC)cc12,-7%,-17%,11%,3%[11.4 µM],?
Brc1ccc(C2=Nn3c(nnc3-c3n[nH]c4c3CCC4)SC2)cc1,-15%,-19%,-4%,3%,5µM*
Cc1ccc(CNc2cc(-c3nn4c(C)nnc4s3)ccc2C)s1,-12%,-21%,2%,-2%,20µM*
CC(C)(C)N1C(=O)Cc2c1nc(N)c1c(N)nc(N3CCCCC3CO)c(C#N)c21 (centres undefined),-19%,-14%,?,?,2.5µM*
Cc1cc(-n2c(SCc3ccccc3F)nc3[nH]ncc3c2=O)ccc1Cl,16µM*,-11%[10.9 µM],12%,?,·
COc1ccc(-c2noc(CCCOc3ccccc3)n2)cc1OC,-7%,-12%,0%,1%,?
COc1ccc(-n2nc3c(N4CCC(C(=O)NCc5cccc(F)c5)CC4)nnc(C)c3c2C)cc1,5µM*,7%[10.9 µM],?,-1%,·
Cc1ccc(O)c(NC(=O)c2cc(-c3ccc4c(c3)OCO4)on2)c1,?,-43%[10.9 µM],?,?,·
Oc1ccc(OCc2ccccc2)cc1,-18%[20.6 µM],-50%[16.8 µM],-11%[20.6 µM],-10%[25.6 µM],7%[17.1 µM]
COc1ccc(OC)c(NC2=NC3(CCCC3)N=C(N)N2)c1,6%,-10%,-5%,-2%,8%
O=C(CSc1nnc(-c2cccnc2)n1Cc1ccco1)Nc1nc(-c2ccc(F)cc2)cs1,-29%,-17%,-11%,?,4%
CCCN(CCC)c1nc(NC2CCN(C(=O)OCC)CC2)nc(OC)n1,20µM*,-25%,48%,?,?
Cc1cc2nc(C)n3c4ccccc4nc3n2n1,-7%,-15%,-13%,1%,?
N=c1c(C(=O)NCc2ccco2)cc2c(=O)n3ccccc3nc2n1Cc1ccc(Cl)cc1,-3%,-8%,0%,1%,2.5µM*
COc1ccc(-c2nnc3c4ccccc4c(C)nn23)cc1S(=O)(=O)N1CCN(CCO)CC1,-7%,-12%,-4%,-8%,10µM*
COc1ccc2c(Sc3ccccc3)c(C(=O)NCCCN3CCCCC3)[nH]c2c1,?,-7%[10.9 µM],-4%,-2%,·
CCOc1ccc(NC(=O)c2ccccc2OC)cc1,4µM*,-40%,13µM*,-1%,3%
O=C(CSc1nnc(-c2ccccc2)o1)Nc1ccccc1F,10µM*,-93%,13µM*,?,-2%
SMILES,p53ts 39C tox,Imprint erasure,p53ts 32C tox,IkB signaling,CRE-bla Fsk
CN1CCN(Cc2nc3c(c(=O)[nH]c(=O)n3C)n2Cc2c(F)cccc2Cl)CC1,6%,-13%,4%,2%,14%
CC(C)c1ccc2oc(-c3cc(N)ccc3O)nc2c1,16µM*,-70%,13µM*,?,?
Cc1c(Cl)cccc1NS(=O)(=O)c1ccc(-c2cnc(C3CC3)o2)cc1,-10%,-30%[10.9 µM],14%,-1%,·
CCc1nc(N(CC)CC)c2oc3ccccc3c2n1,-2%,-15%,-1%,1%,7.9µM*
CCOc1ccc2nc(NC(=O)c3ccccc3)sc2c1,?,-74%[10.9 µM],6.3µM*,?,·
Cc1ccc(CNC(=O)Cn2ncc3c(C)n(Cc4ccc(Cl)cc4)c(C)c3c2=O)cc1,16µM*,-9%[10.9 µM],-15%,?,·
COc1ccc(C(=O)Nc2ccc3c(c2)nc2n3CCSC2)cc1,6.3µM*,-13%,5µM*,-1%,19%

# Screening data deposited in PubChem BioAssay by National Center for Advancing Translational Sciences (NCATS).
